# Source: PubChem BioAssay (NCATS)
# Values joined by “and” are separate entries in the source; they are usually repeats but may differ in a detail not shown here. Equal entries are not always repeated. Active and inactive are the calls of the source. A call without a number means that no potency is given here. Unless noted, the call rests on the fitted dose curve.
# How the values were obtained:
# [1] = biological target: Ubiquitin carboxyl-terminal hydrolase 1 (Homo sapiens) (UniProt O94782); assay: Inhibitors of USP1/UAF1: Pilot qHTS (AID 504865; active means well fitted inhibition curve with a large enough effect; inconclusive means small, poorly fitted or top-dose-only effect; further: nearly all actives have a fitted effect of over 35% in size; further: potency means the concentration at half of the fitted maximal effect)
# Chain of Ubiquitin carboxyl-terminal hydrolase 1 (Homo sapiens) (O94782 whole entry, looked up): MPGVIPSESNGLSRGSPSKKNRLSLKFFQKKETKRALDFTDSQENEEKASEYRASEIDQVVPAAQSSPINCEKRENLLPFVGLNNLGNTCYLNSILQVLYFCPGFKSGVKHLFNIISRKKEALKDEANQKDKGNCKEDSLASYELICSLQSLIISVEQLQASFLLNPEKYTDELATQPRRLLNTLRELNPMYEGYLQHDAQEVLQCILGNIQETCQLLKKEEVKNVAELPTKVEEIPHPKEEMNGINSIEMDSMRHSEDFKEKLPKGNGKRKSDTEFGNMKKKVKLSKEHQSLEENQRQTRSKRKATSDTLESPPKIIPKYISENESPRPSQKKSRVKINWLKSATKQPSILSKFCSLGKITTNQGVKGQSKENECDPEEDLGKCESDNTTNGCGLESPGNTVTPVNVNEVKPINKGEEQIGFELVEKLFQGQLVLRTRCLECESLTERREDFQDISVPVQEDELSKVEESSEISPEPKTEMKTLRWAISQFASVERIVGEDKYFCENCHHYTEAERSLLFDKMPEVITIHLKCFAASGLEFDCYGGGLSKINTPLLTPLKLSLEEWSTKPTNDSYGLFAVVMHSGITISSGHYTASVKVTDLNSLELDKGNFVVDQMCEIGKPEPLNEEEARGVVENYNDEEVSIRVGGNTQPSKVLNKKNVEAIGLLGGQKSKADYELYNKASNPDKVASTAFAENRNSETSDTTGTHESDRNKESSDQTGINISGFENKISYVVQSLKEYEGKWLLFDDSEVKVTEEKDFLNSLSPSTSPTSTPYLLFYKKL
# How it was run: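 USP1/UAF1 complex (1nM) preincubated with compound 15 min at room temperature, then Ub-Rho substrate (150nM final) added. Fluorescence read kinetically at 480/540 nm, 6 reads every 60 seconds. Buffer: 50mM HEPES pH 7.8, 0.5mM EDTA, 0.1 mg/ml BSA, 1mM TCEP, 0.01% Tween-20.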
# [2] = biological target: Estrogen receptor (Homo sapiens) (UniProt P03372); assay: qHTS assay for small molecule antagonists of estrogen receptor alpha signaling (AID 588513; active means well fitted curve in the direction sought with a large enough effect in the signal ratio, with a control signal flat, not every such curve was filed as active; inconclusive means small, poorly fitted or top-dose-only effect, or effect the other way, or a change in a side signal; inactive means no such curve, though single readings can be large or run the other way; the % refers to the signal ratio; further: potency means the concentration at half of the fitted maximal effect)
# Chain of Estrogen receptor (Homo sapiens) (P03372 whole entry, looked up): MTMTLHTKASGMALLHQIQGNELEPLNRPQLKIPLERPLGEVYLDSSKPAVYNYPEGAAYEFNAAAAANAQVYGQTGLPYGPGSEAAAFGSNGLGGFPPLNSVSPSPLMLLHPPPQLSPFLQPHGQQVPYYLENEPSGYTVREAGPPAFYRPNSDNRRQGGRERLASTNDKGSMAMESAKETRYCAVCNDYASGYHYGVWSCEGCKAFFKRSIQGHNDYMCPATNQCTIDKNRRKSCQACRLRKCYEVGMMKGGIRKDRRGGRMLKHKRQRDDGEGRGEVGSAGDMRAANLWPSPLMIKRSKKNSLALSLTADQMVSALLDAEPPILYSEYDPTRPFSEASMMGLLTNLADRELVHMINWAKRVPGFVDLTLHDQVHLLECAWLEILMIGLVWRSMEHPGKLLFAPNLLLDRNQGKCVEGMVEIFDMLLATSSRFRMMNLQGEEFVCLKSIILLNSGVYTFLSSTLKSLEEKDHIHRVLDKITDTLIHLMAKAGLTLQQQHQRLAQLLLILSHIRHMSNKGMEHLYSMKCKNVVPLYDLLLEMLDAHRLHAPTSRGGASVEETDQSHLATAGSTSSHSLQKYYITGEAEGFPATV
# How it was run: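 ER-alpha-UAS-bla GripTite HEK 293 cells in medium with 2% charcoal/dextran-treated FBS were preincubated 4 h at 37 C, dosed with compound (1:2 titration), stimulated with 0.5nM 17-beta-estradiol for 18 h, then read by CCF4 beta-lactamase fluorescence.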
# [3] = biological target: Estrogen receptor (Homo sapiens) (UniProt P03372); assay: qHTS assay for small molecule agonists of estrogen receptor alpha signaling (AID 588514); further: nearly all actives have a fitted effect of over 70% in size
# How it was run: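 ER-alpha-UAS-bla GripTite HEK293 cells, 5000/well in 2% charcoal/dextran-stripped FBS medium, treated with compound titrations 18 h at 37 C. CCF4 beta-lactamase read by fluorescence after 2 h RT; normalised to 20 nM 17-beta-estradiol (100%) and DMSO (0%), Hill fit for EC50 and efficacy.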
# [4] = biological target: Bile acid receptor (Homo sapiens) (UniProt Q96RI1); assay: qHTS assay for small molecule antagonists of farnesoid X receptor signaling (AID 588526)
# Chain of Bile acid receptor (Homo sapiens) (Q96RI1 whole entry, looked up): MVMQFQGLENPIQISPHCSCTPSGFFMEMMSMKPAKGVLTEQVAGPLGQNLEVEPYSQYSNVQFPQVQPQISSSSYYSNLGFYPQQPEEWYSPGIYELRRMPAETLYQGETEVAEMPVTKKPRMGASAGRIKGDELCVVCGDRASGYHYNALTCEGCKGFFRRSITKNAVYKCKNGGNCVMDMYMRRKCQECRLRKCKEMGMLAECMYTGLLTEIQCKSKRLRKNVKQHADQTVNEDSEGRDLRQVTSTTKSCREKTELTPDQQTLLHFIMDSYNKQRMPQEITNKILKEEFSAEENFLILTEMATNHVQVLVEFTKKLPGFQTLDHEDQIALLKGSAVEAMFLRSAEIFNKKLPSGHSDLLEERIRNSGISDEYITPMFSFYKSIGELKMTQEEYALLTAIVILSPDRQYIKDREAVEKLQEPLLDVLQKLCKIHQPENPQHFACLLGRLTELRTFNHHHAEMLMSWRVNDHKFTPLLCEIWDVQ
# How it was run: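 Antagonist mode: titrated compounds tested against chenodeoxycholic acid stimulation (normalized to 50 uM CDCA and DMSO) in GeneBLAzer HEK293T cells for 16 h. Beta-lactamase read by CCF4 fluorescence; IC50 from Hill fits.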
# [5] = biological target: Bile acid receptor (Homo sapiens) (UniProt Q96RI1); assay: qHTS assay for small molecule agonists of farnesoid X receptor signaling (AID 588527); conditions: HEK293T FXR-UAS-bla, beta-lactamase ratio, 16 h; stronger effect = higher value; further: series mostly up to about 77 µM
# How it was run: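 FXR-UAS-bla HEK293T cells (10% dialyzed FBS) preincubated 5-7 h at 37 C, then compounds at up to 92 uM for 16 h at 37 C. CCF4 beta-lactamase read-out after 2 h RT. Normalized to chenodeoxycholic acid (100 uM) and DMSO; Hill fit gave EC50 and efficacy.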
# [6] = biological target: Peroxisome proliferator-activated receptor delta (Homo sapiens) (UniProt Q03181); assay: qHTS assay for small molecule agonists of peroxisome proliferator-activated receptor delta signaling (AID 588534)
# Chain of Peroxisome proliferator-activated receptor delta (Homo sapiens) (Q03181 whole entry, looked up): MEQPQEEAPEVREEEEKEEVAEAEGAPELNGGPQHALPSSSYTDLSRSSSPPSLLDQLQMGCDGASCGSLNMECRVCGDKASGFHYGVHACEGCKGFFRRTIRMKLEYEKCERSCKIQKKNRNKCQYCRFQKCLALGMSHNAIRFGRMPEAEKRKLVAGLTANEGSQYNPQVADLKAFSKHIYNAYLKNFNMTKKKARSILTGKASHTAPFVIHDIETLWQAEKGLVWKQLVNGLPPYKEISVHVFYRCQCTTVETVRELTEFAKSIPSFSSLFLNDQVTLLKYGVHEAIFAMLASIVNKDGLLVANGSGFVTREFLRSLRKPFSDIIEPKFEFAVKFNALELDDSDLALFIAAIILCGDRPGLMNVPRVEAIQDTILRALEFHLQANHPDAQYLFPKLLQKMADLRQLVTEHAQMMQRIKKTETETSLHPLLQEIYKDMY
# How it was run: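 Cells carrying a PPAR-delta beta-lactamase reporter were treated with compounds for 18 h at 37 °C in agonist mode. CCF4 fluorescence was read after 2 h; EC50 and efficacy from Hill fits.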
# [7] = qHTS assay for small molecule antagonists of peroxisome proliferator-activated receptor delta signaling (AID 588535; active means well fitted inhibition curve with a large enough effect in the signal ratio, with a control signal flat, not every such curve was filed as active; inconclusive means small, poorly fitted or top-dose-only effect, or effect the other way, or a change in a side signal; inactive means no such curve, though single readings can be large or run the other way; the % refers to the signal ratio; further: potency means the concentration at half of the fitted maximal effect;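 on max response: cells co-treated with a PPAR-delta agonist as stimulator during compound exposure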); conditions: HEK293T PPARd-UAS-bla, beta-lactamase FRET ratio, 18 h; 460 nm channel
# How it was run: (§1)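 Antagonist-mode beta-lactamase reporter (GeneBLAzer PPAR-delta-UAS-bla) in HEK293T cells, 2% charcoal/dextran FBS, 4000 cells/well. Compound titrations, 18 h at 37 C; CCF4 ratio read, IC50 and efficacy from Hill fits.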
# [8] = biological target: Peroxisome proliferator-activated receptor delta (Homo sapiens) (UniProt Q03181); assay: as above
# How it was run: as §1
# [9] = biological target: Vitamin D3 receptor (Homo sapiens) (UniProt P11473); assay: qHTS assay for small molecule antagonists of vitamin D receptor signaling (AID 588541);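 further: receptor activated by calcitriol during compound treatment; series mostly up to about 77 µM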
# Chain of Vitamin D3 receptor (Homo sapiens) (P11473 whole entry, looked up): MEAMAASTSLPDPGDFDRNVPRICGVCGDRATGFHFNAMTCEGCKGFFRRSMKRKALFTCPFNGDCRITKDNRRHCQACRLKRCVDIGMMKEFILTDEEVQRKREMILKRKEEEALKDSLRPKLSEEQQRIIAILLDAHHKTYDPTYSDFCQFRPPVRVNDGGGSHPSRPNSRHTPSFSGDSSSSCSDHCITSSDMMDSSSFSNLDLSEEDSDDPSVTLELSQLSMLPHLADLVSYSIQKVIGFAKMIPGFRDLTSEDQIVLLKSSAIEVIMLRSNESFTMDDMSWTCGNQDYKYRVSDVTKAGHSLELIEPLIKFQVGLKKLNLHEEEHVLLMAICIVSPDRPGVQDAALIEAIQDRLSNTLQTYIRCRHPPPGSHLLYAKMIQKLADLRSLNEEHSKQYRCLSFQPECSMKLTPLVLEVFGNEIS
# How it was run: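 VDR-UAS-bla HEK293T cells in 2% charcoal-stripped FBS were stimulated with 1-alpha,25-dihydroxyvitamin D3 (3 nM final) plus compound for 16 h at 37 C. The beta-lactamase CCF4 readout was normalized to 50 nM agonist and DMSO, and Hill fits gave IC50.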
# [10] = biological target: Peroxisome proliferator-activated receptor gamma (Homo sapiens) (UniProt P37231); assay: qHTS assay for small molecule agonists of peroxisome proliferator-activated receptor gamma signaling (AID 588536; active means well fitted curve in the direction sought with a large enough effect in the signal ratio, with a control signal flat, not every such curve was filed as active; inconclusive means small, poorly fitted or top-dose-only effect, or effect the other way, or a change in a side signal; inactive means no such curve, though single readings can be large or run the other way; the % refers to the signal ratio)
# Chain of Peroxisome proliferator-activated receptor gamma (Homo sapiens) (P37231 whole entry, looked up): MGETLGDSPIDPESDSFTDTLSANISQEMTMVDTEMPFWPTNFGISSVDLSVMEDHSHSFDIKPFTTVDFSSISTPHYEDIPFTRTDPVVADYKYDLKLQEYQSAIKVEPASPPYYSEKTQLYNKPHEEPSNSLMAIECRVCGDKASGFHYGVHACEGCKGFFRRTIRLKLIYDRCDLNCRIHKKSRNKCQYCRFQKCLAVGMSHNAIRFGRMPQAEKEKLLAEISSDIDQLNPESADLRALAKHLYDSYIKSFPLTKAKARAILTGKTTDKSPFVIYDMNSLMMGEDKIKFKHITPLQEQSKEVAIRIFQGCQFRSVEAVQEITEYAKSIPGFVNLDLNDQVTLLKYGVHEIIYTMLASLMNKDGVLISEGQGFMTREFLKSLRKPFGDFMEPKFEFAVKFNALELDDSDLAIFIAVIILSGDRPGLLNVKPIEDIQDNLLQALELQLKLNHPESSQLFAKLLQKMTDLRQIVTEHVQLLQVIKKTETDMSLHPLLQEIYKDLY
# How it was run: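 GeneBLAzer PPAR-gamma-UAS-bla HEK293 cells in 1% charcoal/dextran-treated FBS medium were treated 16 h at 37 C with compounds. Beta-lactamase activity was read by CCF4 ratio (460/530 nm). Response was normalized to 2 uM rosiglitazone (100%) and DMSO, then Hill-fitted for EC50 and efficacy.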
# [11] = biological target: Androgen receptor (Homo sapiens) (UniProt P10275); assay: qHTS assay for small molecule agonists of androgen receptor signaling (AID 588515; active means well fitted curve in the direction sought with a large enough effect in the signal ratio, with a control signal flat; inconclusive means small, poorly fitted or top-dose-only effect, or effect the other way, or a change in a side signal; inactive means no such curve, though single readings can be large or run the other way; the % refers to the signal ratio); conditions: AR-UAS-bla HEK293, beta-lactamase ratio, agonist 16 h; activation: stronger effect = higher value
# Chain of Androgen receptor (Homo sapiens) (P10275 whole entry, looked up): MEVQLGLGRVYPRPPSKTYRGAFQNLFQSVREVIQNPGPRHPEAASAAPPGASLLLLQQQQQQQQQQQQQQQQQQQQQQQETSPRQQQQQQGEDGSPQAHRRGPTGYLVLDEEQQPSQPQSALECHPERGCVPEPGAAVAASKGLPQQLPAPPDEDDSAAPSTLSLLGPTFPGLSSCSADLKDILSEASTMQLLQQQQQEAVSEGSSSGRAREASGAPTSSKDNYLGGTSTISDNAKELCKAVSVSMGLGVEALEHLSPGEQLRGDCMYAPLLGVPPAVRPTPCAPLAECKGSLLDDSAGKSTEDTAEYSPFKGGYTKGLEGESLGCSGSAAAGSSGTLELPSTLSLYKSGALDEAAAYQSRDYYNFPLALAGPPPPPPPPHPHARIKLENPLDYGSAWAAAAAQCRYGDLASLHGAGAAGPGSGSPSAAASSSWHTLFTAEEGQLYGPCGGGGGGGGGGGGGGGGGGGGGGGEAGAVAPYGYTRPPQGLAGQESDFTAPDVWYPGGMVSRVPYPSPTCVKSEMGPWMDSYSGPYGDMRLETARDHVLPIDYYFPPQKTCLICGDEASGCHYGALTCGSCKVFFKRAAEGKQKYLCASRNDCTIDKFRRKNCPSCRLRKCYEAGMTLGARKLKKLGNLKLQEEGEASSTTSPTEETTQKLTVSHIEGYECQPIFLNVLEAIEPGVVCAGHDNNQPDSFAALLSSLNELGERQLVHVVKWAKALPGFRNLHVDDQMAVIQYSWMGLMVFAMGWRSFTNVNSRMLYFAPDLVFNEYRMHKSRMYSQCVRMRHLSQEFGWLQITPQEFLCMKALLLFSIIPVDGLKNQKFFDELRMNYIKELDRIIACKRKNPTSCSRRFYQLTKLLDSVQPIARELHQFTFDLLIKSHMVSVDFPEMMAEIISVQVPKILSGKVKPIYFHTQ
# How it was run: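 EC50 and efficacy came from Hill fits of titrations (up to 92 uM) normalized to 30 nM R1881 as 100% and DMSO as 0%. Compound exposure was 16 h at 37 C on AR-UAS-bla HEK293 cells, with a 405/460/530 nm CCF4 fluorescence read.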
# [12] = biological target: Androgen receptor (Homo sapiens) (UniProt P10275); assay: qHTS assay for small molecule antagonists of androgen receptor signaling (AID 588516; active means well fitted curve in the direction sought with a large enough effect in the signal ratio, with a control signal flat, not every such curve was filed as active; inconclusive means small, poorly fitted or top-dose-only effect, or effect the other way, or a change in a side signal; inactive means no such curve, though single readings can be large or run the other way; the % refers to the signal ratio)
# How it was run: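 AR-UAS-bla-GripTite HEK 293 cells (2000/well, 5 h at 37 C) received compound titrations, then R1881 at 10 nM final; after 16 h at 37 C, CCF4 dye 2 h RT, beta-lactamase fluorescence read; IC50 from Hill fits.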
# [13] = biological target: Glucocorticoid receptor (Homo sapiens) (UniProt P04150); assay: qHTS assay for small molecule agonists of glucocorticoid receptor signaling (AID 588532; active means well fitted curve in the direction sought with a large enough effect in the signal ratio, with a control signal flat; inconclusive means small, poorly fitted or top-dose-only effect, or a change in a side signal; inactive means no such curve, though single readings can be large or run the other way; the % refers to the signal ratio); conditions: HeLa MMTV-bla, beta-lactamase ratio, agonist, 18 h; stronger effect = higher value; percent of dexamethasone control, DMSO zero
# Chain of Glucocorticoid receptor (Homo sapiens) (P04150 whole entry, looked up): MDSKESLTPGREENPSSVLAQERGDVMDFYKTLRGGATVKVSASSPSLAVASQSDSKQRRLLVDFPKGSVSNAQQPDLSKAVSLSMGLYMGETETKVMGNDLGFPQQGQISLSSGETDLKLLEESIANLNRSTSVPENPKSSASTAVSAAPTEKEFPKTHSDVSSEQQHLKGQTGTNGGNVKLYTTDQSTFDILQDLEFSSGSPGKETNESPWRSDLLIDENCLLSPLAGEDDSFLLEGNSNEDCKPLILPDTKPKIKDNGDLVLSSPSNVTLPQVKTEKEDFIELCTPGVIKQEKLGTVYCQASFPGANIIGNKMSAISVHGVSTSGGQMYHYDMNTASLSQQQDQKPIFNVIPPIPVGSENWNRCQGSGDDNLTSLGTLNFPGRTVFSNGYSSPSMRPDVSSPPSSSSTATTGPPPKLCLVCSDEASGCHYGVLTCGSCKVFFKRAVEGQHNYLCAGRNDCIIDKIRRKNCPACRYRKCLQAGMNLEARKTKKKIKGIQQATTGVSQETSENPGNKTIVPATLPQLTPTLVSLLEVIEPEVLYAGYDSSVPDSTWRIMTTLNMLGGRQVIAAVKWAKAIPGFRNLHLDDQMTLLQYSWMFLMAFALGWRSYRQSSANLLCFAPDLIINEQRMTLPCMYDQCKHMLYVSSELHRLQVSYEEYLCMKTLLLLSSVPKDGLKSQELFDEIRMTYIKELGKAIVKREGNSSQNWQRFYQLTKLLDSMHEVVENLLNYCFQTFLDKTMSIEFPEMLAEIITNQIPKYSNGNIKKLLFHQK
# How it was run: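 MMTV-bla HeLa beta-lactamase reporter cells in 1% charcoal/dextran FBS medium, compounds up to 92 uM for 18 h at 37 C, CCF4 readout; normalized to 0.1 uM dexamethasone (100%), EC50 and efficacy from Hill fits.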
# [14] = biological target: Glucocorticoid receptor (Homo sapiens) (UniProt P04150); assay: qHTS assay for small molecule antagonists of glucocorticoid receptor signaling (AID 588533; active means well fitted inhibition curve with a large enough effect in the signal ratio, with a control signal flat, not every such curve was filed as active; inconclusive means small, poorly fitted or top-dose-only effect, or effect the other way, or a change in a side signal; the % refers to the signal ratio)
# How it was run: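 Antagonist-mode qHTS: compound titrations added to GRE-bla HeLa cells, then dexamethasone 2 nM final; 18 h, 37 C. CCF4 FRET fluorescence normalized to dexamethasone and DMSO; IC50 from Hill fit.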
structure (smiles),measurement,setting,value
CNC(=O)Oc1cccc2ccccc12,Potency,[1],inactive
same,Potency,[2],inactive
same,Potency,[3],inactive
same,Potency,[4],inactive
same,activation,[5],-1.5% (inactive)
same,outcome,[6],inactive
same,max response,[7],25.4%
same,Potency,[8],inactive
same,outcome,[9],inactive
COP(=O)(OC)OC=C(Cl)Cl,Potency,[1],inactive
same,Potency,[2],inactive
same,Potency,[3],inactive
same,outcome,[6],inactive
same,max response,[7],3.66% and 4.74% and -42.4%
same,Potency,[8],inactive
same,outcome,[10],inactive
CCCCCCCCCCCC[N+](C)(C)CCOc1ccccc1,Potency,[1],79.4 µM (active)
same,Potency,[2],12.6 µM [inconclusive] (active)
same,outcome,[6],inactive
same,outcome,[9],inactive
CCCCCCCCCCCCCCCC[n+]1ccccc1,Potency,[1],20 µM (active)
same,outcome,[6],inactive
NC(=O)OCCCc1ccccc1,Potency,[1],inactive
COc1ccc(CN2CCNCC2)c(OC)c1OC,Potency,[1],inactive
O=C(CCCN1CCC(n2c(=O)[nH]c3ccccc32)CC1)c1ccc(F)cc1,Potency,[1],inactive
COP(=S)(OC)Oc1ccc(Sc2ccc(OP(=S)(OC)OC)cc2)cc1,Potency,[3],inactive
same,activation,[11],-10.3% (inactive)
same,outcome,[12],inactive
same,outcome,[6],inactive
same,max response,[7],-0.163%
same,Potency,[8],inactive
same,outcome,[10],inactive
same,outcome,[9],inactive
CCN(CC)C(C)C(=O)c1ccccc1 (stereo not given),Potency,[1],inactive
Cc1ccc(N=CN(C)C=Nc2ccc(C)cc2C)c(C)c1,Potency,[1],inactive
same,Potency,[3],inactive
same,activation,[13],6.83% (inactive)
same,Potency,[14],inactive
CC[n+]1c(-c2ccccc2)c2cc(N)ccc2c2ccc(N)cc21,Potency,[1],39.8 µM (active)
same,Potency,[3],inactive
same,activation,[5],9.69% (inactive)
same,outcome,[6],inactive
same,max response,[7],-102%
same,Potency,[8],31.6 µM (active)
CN1C(=O)[C@@H](NC(=O)c2cc3ccccc3[nH]2)N=C(c2ccccc2)c2ccccc21,Potency,[1],inactive
